The results in this text go back to PubChem BioAssay AID485272 (The Scripps Research Institute Molecular Screening Center, 2010).

The whole screen tested about 330,000 compounds, of which about 1,300 (0.39%) were called active.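 The calls were made as follows: active = percent inhibition above a cutoff equal to the mean of all tested compounds plus 3 SD (cut at about 15% in these data); inactive = the rest.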 The sample as a whole holds a higher share of actives than the screen did.

This experiment deals with Protein-arginine deiminase type-4 (Homo sapiens) (UniProt Q9UM07). Description: human PAD4 inhibitors, primary screen, biochemical, fluorescence polarization, 1536-well format (AID 485272).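 Also: 0% = PAD4 with RCA probe and DMSO and 100% = probe without PAD4.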 The conditions noted are these: recombinant PAD4, RCA probe fluorescence polarization; at 6.36 µM; active compounds read high.
Sequence of Protein-arginine deiminase type-4 (Homo sapiens) (Q9UM07 whole entry, looked up): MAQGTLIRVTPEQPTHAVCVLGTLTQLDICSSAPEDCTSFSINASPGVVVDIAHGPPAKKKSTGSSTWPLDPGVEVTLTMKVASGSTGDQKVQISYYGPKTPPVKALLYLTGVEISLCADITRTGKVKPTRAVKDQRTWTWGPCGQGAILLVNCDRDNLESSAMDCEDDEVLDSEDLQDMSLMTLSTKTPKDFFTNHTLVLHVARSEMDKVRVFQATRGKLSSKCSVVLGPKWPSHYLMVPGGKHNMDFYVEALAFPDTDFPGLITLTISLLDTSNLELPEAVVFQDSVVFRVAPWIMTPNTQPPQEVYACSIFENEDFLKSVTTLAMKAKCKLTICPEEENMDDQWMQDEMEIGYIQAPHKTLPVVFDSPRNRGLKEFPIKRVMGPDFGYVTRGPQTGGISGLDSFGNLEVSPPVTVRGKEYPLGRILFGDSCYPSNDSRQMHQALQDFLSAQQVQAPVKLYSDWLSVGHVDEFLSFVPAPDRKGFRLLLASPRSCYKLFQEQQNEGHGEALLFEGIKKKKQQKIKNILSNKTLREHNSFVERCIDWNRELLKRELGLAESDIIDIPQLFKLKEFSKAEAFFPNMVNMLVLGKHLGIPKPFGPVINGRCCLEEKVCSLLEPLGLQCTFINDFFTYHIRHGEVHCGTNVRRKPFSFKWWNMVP
Usually inhibition stands for the relative decrease from the control value, in per cent. Take `CCCCCN(C(=O)CCC(=O)OCC(=O)NC1CCC(C)CC1)c1c(N)n(CCCC)c(=O)[nH]c1=O` (centres undefined): the inhibition was -1.97% (inactive). Then `Cc1c2cnn(CC(=O)NCc3ccccn3)c(=O)c2c(C)n1Cc1ccc(Cl)cc1`, with 1.37% (inactive); and `CCOC(=O)c1cc(NC(=O)SCC(=O)O)c(C)nc1C`, with 2.33% (inactive).

For `Cc1ccc(F)cc1NC(=O)Cc1nn(C)c(=O)c2ccccc12`, the inhibition is -6.33% (inactive). The figure for `COc1ccc(-c2nc(CS(=O)CC(=O)NCc3ccccn3)c(C)o2)cc1` (centres undefined) is 30.3% (active). The figure for `CC(C)Cc1nc(Nc2ccc(S(=O)(=O)N3CCCC3)cc2)c2nnn(Cc3ccccc3)c2n1` is -3.06% (inactive). Then `COC(=O)c1ccc(C)c(NC(=O)Cn2c(C)csc2=O)c1`, with 2.97% (inactive). Turning to `O=C(Nc1ccc(N2CCOCC2)cc1)c1cccc(S(=O)(=O)N2CCOCC2)c1`, the inhibition is -3.19% (inactive). As for `CCOc1ccc(N2CC(C(=O)NCCN3C(=O)S/C(=C\c4cccnc4)C3=O)CC2=O)cc1` (centres undefined), the inhibition is -4.16% (inactive). `CCCCN(C)CCNC(=O)CSCc1ccc(C)cc1`: the inhibition is -2.21% (inactive).

Take `CN(C)c1ccc(NC(=O)c2ccncc2)c2ccccc12`: the inhibition was -9.99% (inactive). The figure for `CCOc1ccc(S(=O)(=O)N2CCCCC2)cc1NC(=O)CN1CCCC1c1cccs1` (centres undefined) is -0.57% (inactive); for `O=C(N/C(=C\c1ccc([N+](=O)[O-])cc1)C(=O)N1CCCCC1)c1ccco1` it is 2.37% (inactive); for `O=C(NC1CCCCC1)c1ccc(-c2ccc(Cl)cc2)o1` it is 0.31% (inactive). The figure for `CC(C)C(NC(=O)c1ccc(Cl)cc1)C(=O)O` (centres undefined) is 33.2% (active).

`O=C(c1ccc(F)c(S(=O)(=O)N2CCOCC2)c1)N(CCc1ccccc1)Cc1ccccc1`: the inhibition was -3.27% (inactive). As for `CO[C@H]1[C@@H]2C=CO[C@@H](O[C@H]3O[C@@H](CO)[C@H](O)[C@@H](O)[C@@H]3O)[C@@H]2[C@@]2(CO)O[C@@H]12`, the inhibition is 1.64% (inactive). Then `CCOC(=O)CN(C(=O)COc1nc(C)cc(C)c1C#N)c1ccc(Cl)cc1`, with 5.17% (inactive); and `CN(C(=O)CN1C(=O)CCSc2ccc(S(=O)(=O)N3CCCC3)cc21)c1ccccc1`, with -3.61% (inactive). The figure for `Cc1cc2c(cc1C)N(C(=O)CN1C(=O)c3ccccc3C1=O)C(C)(C)c1ssc(=S)c1-2` is 44.1% (active). The figure for `Cc1nn(Cc2ccccc2)c2c1C(c1ccccc1)C(C#N)=C(N)O2` (centres undefined) is -0.16% (inactive); for `CC(C)n1cnc2c(NCc3ccccc3)cc(OCC3CCN(C)CC3)cc21` it is 16.8% (active); for `COc1ccc(NC(=O)CSc2nc3ccccc3c(=O)n2C)cc1` it is -0.44% (inactive). Regarding `COC(=O)CCCC1=CC2=CC(=O)C(C)(OC(=O)c3cccs3)C(=O)C2=CN1CC(C)C` (centres undefined), the inhibition was -1.01% (inactive). For the compound `Cc1nn(-c2ccccc2)c(C)c1NC(=O)COC(=O)c1cc(Cl)ccc1O`, the inhibition was 2.71% (inactive). Then `Cc1ccc(Nc2ccccc2N)cc1`, with -6.09% (inactive); and `Cc1ccc(S(=O)(=O)N(CC(=O)Nc2cccnc2)c2ccc(Br)cc2)cc1`, with 1.31% (inactive).

For `C=CCNC(=O)c1ccccc1NC(=O)c1ccc(Cl)c(S(=O)(=O)Nc2cccc(C)c2C)c1`, the inhibition was 2.11% (inactive).

As to `O=C(NC(=S)Nc1ccc(Cl)cc1Cl)C1CC1`, the inhibition was 1.69% (inactive). The figure for `C[C@H](CO)N1C[C@H](C)[C@@H](CN(C)Cc2ccc(-c3ccccc3)cc2)Oc2ccc(NC(=O)Cn3cnnn3)cc2C1=O` is -5.03% (inactive).

In the case of `CC[N+](C)(CC)CCC[n+]1c(-c2ccccc2)c2cc(N)ccc2c2ccc(N)cc21`, the inhibition was 62.4% (active). Then `CCOc1cc2c(cc1OCC)C(C(=O)O)C(c1ccc(OC)c(O)c1)N(C)C2=O` (centres undefined), with -1.73% (inactive). Then `CCOc1ccc(S(=O)(=O)N2CCN=C2Cc2ccccc2)cc1C`, with 0.37% (inactive); and `COc1cc(C(=O)NCc2ccc3c(c2)cc(C)n3C)cc(OC)c1OC`, with 26.2% (active); and `Cc1nc(C)c(C(=O)Nc2ccc(C)c(F)c2)o1`, with -0.93% (inactive). Take `Cc1cc(Nc2ccccc2)n(C(=O)c2ccc(N)cc2)n1`: the inhibition is -3.04% (inactive). Consider `COc1cc(SC#N)ccc1N=Cc1c(C)[nH]n(-c2ccc(C)cc2)c1=O`, for which the inhibition is 27.3% (active). For `COC(=O)c1ccc(NC(=O)CSc2nncc3ccc(OC)c(OC)c23)cc1`, the inhibition was 26.1% (active).

Turning to `Cc1ccc2c(c1)-c1c(ssc1=S)C(C)(C)N2C(=O)CN1C(=O)c2ccccc2C1=O`, the inhibition is 0.29% (inactive). The figure for `CN(C)N1C(N)=C(C#N)C(c2ccc(Br)cc2)C2=C1CCCC2=O` (centres undefined) is -7.04% (inactive); for `COc1cccc(NC(=O)NCCN2CCCCC2)c1` it is -0.52% (inactive); for `CC(=O)Nc1ccc(SCC(=O)Nc2ccccc2Oc2ccccc2)cc1` it is 2.48% (inactive). Consider `COC(=O)c1c(C)oc2ccc(N(C(=O)Oc3ccccc3)S(=O)(=O)c3ccccc3)cc12`, for which the inhibition is -4.57% (inactive). The figure for `Cc1ccc(-c2nn(-c3ccccc3)cc2/C=C2\SC(=S)N(CCCCCC(=O)O)C2=O)o1` is -0.43% (inactive). As for `CCc1nnc(SCc2cccc(F)c2)nc1CC`, the inhibition is 24.2% (active). On to `O=C(Nc1ccc([N+](=O)[O-])cc1)C1(c2ccccc2)CCOCC1`, for which the inhibition is -2.28% (inactive). The figure for `O=S(=O)(Cc1nnnn1-c1ccc(Br)cc1)c1ccc(F)cc1` is -0.08% (inactive); for `O=C(CNC1CCCCC1)NCC1(c2ccccc2)CCCC1` it is -2.33% (inactive). Then `COCCCNC(NC(=O)c1ccc(C)cc1)C(Cl)(Cl)Cl` (centres undefined), with -2.56% (inactive); and `Clc1ccc(C2=CSC3=Nc4cccc5cccc(c45)N23)cc1`, with 15.1% (active). As for `CCOC(=O)N1CCC(NC(=O)COc2cc(=O)n(C)c3ccccc23)CC1`, the inhibition is 3.7% (inactive). Regarding `C/C(=N\NC(=O)c1ccoc1C)c1ccccc1O`, the inhibition is -6.31% (inactive). Then `CCOC(=O)N1CCN(C(=O)c2ccccc2N(Cc2ccccc2)S(=O)(=O)c2ccc(OC)cc2)CC1`, with -4.41% (inactive).

In the case of `CC(=O)c1cccc(-n2nnnc2SCC(=O)NNC(=O)C2CCCCC2)c1`, the inhibition is 0.09% (inactive). Then `O=C(NCc1ccccn1)c1ccc2nc(-c3ccco3)c(-c3ccco3)nc2c1`, with 7.09% (inactive).

With `CCN(C(=O)CSc1nc(N)cc(=O)[nH]1)C1CCS(=O)(=O)C1` (centres undefined), the inhibition is -0.69% (inactive). Take `COc1ccc(C2(O)C(=O)Nc3ccccc32)cc1` (centres undefined): the inhibition is 0.37% (inactive). The figure for `COc1ccc(N(CC(=O)NC2CCCCCCC2)S(=O)(=O)c2c(C)nn(C)c2C)cc1` is -21.2% (inactive); for `CC(NC(=O)c1ccc(Cl)cc1)C(=O)N1CCCCC1` (centres undefined) it is -2.13% (inactive).
